According to ChEMBL document CHEMBL2218924, “A broad activity screen in support of a chemogenomic map for kinase signalling research and drug discovery” (Biochem J, 2013):

target: Serine/threonine-protein kinase pim-2 (Homo sapiens) (UniProt Q9P1W9); conditions: at 10 µM
Sequence (Q9P1W9 whole entry, looked up): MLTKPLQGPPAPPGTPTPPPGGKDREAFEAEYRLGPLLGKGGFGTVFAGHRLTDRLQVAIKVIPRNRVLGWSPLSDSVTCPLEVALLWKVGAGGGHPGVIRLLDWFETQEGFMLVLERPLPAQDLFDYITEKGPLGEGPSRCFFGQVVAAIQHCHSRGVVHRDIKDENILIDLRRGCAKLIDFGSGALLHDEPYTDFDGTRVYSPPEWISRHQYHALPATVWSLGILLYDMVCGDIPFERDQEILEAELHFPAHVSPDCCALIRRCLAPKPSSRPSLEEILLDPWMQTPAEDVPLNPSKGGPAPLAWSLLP

| Structure (SMILES) | residual activity [%] |
| --- | --- |
| O=S(=O)(NCCNC/C=C/c1ccc(Br)cc1)c1cccc2cnccc12 | 132 |
| c1ccc(-c2cnc(Nc3ccc(OCCN4CCCC4)cc3)s2)cc1 | 105 |
| O=C(Nc1nc2ccccc2n1CCN1CCOCC1)c1cccc([N+](=O)[O-])c1 | 78 |
| N#C/C(=C1/Nc2ccccc2S1)c1ccnc(NCCc2cccnc2)n1 | 3 |
| O=C1C(Cl)=C(N2C(=O)CCC2=O)C(=O)c2ccccc21 | 99 |
| O=C(Nc1ccc(Cl)cc1)c1ccccc1NCc1ccncc1 | 124 |
| O=C(NC(NC(=S)Nc1ccc(F)c([N+](=O)[O-])c1)C(Cl)(Cl)Cl)C(c1ccccc1)c1ccccc1 (centres undefined) | 70 |
| O=C1NC(=O)C(c2c[nH]c3ccccc23)=C1c1c[nH]c2ccccc12 | 8 |
| COc1ccc2c(c1)c(C1=C(c3c[nH]c4ccccc34)C(=O)NC1=O)cn2CCCN(C)C | 9 |
| CC(C)N(CCC(=O)c1ccc2ccccc2c1)Cc1ccccc1 | 127 |
| O=C1NC(=O)C(c2cn(CCCn3ccnc3)c3ccccc23)=C1Nc1ccccc1 | 54 |
| O=c1c(-c2ccc(F)cc2)c(-c2ccncc2)[nH]n1-c1ccc(Cl)cc1 | 100 |
| O=C(c1cc2cc(O)ccc2[nH]1)c1cc2cc(O)ccc2[nH]1 | 64 |
| COc1cc2nccc(Oc3ccc(NC(=O)Nc4cc(C)on4)c(Cl)c3)c2cc1OC | 103 |
| O=C1Cc2c([nH]c3ccc([N+](=O)[O-])cc23)-c2ccccc2N1 | 117 |
| COc1ccc(COc2ccc(Cc3cnc(N)nc3N)cc2OC)cc1 | 115 |
| Nc1n[nH]c2nc3ccccc3nc12 | 93 |
| CC(C)c1nn(-c2c(Cl)cccc2Cl)c2nc(Cc3ccc(OCCO)cc3)[nH]c(=O)c12 | 103 |

target: Serine/threonine-protein kinase pim-3 (Homo sapiens) (UniProt Q86V86); conditions: at 1 µM

| Structure (SMILES) | residual activity [%] |
| --- | --- |
| N#C/C(=C1/Nc2ccccc2S1)c1ccnc(NCCc2cccnc2)n1 | 45 |
| O=C1C(Cl)=C(N2C(=O)CCC2=O)C(=O)c2ccccc21 | 84 |
| COc1ccc2c(c1)c(C1=C(c3c[nH]c4ccccc34)C(=O)NC1=O)cn2CCCN(C)C | 57 |
| N#Cc1c(NC(=O)c2cccc3ccccc23)sc2c1CCCC2 | 88 |
| Oc1cccc(-c2nc(N3CCOCC3)c3oc4ncccc4c3n2)c1 | 98 |
| Cc1cc(C)c(/C=C2\C(=O)Nc3ccccc32)[nH]1 | 100 |
| COc1cc2nccc(Oc3ccc(NC(=O)Nc4cc(C)on4)c(Cl)c3)c2cc1OC | 107 |
| CCN1/C(=C/C(C)=O)Sc2ccc(OC)cc21 | 51 |
| Nc1n[nH]c2nc3ccccc3nc12 | 95 |
| CC(C)c1nn(-c2c(Cl)cccc2Cl)c2nc(Cc3ccc(OCCO)cc3)[nH]c(=O)c12 | 93 |
| Fc1ccc(-c2nc3n(c2-c2ccncc2)CCS3)cc1 | 94 |
